Source: PMC4336329 (PLoS ONE, 2015)
The whole screen tested about 310,000 compounds, of which about 14,000 (4.5%) showed an effect of 50% or more. Effects have a minus sign here. For the sample, strong results were picked, then their nearest neighbours and some compounds at random.

Target: human ether-à-go-go-related gene (hERG) potassium channel (human, UniProt Q12809)
Experiment: primary screen, population patch clamp on CHO cells stably expressing hERG; higher = less effect of the substance
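Also: peak tail current of the secondary pulse compared with the same well before compound.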

Sequence of human ether-à-go-go-related gene (hERG) potassium channel (Q12809 whole entry, looked up): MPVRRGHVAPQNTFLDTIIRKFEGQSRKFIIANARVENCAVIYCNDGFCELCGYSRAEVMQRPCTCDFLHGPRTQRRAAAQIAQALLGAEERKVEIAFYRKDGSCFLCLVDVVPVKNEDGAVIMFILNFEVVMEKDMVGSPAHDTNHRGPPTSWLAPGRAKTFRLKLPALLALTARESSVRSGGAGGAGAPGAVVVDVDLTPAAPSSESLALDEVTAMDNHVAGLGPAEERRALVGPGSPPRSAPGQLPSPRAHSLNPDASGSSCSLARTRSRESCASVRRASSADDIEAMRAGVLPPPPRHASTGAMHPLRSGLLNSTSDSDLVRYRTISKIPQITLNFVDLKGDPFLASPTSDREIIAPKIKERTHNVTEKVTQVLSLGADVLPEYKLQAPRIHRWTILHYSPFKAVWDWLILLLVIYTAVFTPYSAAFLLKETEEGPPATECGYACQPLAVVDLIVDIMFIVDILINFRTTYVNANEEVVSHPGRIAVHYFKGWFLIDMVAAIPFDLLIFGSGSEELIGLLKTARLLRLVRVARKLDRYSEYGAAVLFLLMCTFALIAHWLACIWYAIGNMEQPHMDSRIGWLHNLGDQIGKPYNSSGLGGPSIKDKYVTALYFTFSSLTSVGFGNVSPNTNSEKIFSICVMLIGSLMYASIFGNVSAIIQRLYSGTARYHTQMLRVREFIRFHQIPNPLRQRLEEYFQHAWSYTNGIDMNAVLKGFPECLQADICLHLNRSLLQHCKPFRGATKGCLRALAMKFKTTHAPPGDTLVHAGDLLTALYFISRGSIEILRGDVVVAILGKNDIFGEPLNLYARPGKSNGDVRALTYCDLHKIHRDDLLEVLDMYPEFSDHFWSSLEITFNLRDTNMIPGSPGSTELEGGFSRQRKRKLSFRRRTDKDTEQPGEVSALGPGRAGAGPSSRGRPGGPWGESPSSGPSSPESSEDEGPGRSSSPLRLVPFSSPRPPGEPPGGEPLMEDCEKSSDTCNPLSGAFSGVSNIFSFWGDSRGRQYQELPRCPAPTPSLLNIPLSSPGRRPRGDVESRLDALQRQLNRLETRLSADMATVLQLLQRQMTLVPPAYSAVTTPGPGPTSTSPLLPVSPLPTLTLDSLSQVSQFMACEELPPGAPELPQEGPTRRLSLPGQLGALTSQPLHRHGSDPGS

| SMILES | hERG current change (%, negative = inhibition) at 10uM |
| --- | --- |
| COCCNC(=S)N1CCC(C(=O)c2ccc3c(c2)OCCO3)CC1 | 32.7% |
| COc1ccc(C2(c3ccc(OC)cc3)NC(=O)N(CC(=O)Nc3ccccc3)C2=O)cc1 | 28.6% |
| O=C(N/N=C/c1cccnc1)c1ccc(NC(=O)c2ccc(F)cc2)cc1 | 8.2% |
| COc1ccc(CNS(=O)(=O)c2ccc(S(=O)(=O)NC3CC3)cc2)cc1 | 17.9% |
| CC(Oc1ccc(Br)cc1)C(=O)NNC(=O)CCN1CCN(c2ccccc2)CC1 (stereo not drawn) | -61.9% |
| CCOC(=O)CCNC(C)C1COc2ccccc2O1.O=C(O)C(=O)O (stereo not drawn) | 1.93% |
| Cc1cc(C)n(CC(O)CN(c2ccccc2)S(=O)(=O)c2ccccc2)n1 (stereo not drawn) | 7.17% |
| CC1(C)CC(N2CCCC2)=CC(=[N+]2CCCCC2)C1.[I-] | 3.58% |
| CCNS(=O)(=O)c1cc(-c2nnc(OC)c3ccccc23)ccc1C | -37.3% |
| CN(C)CCCn1c2c(c(SCC(=O)Nc3nccs3)nc1=O)CCC2 | -9.32% |
| O=C(CN1C(=O)NC2(CCc3ccccc32)C1=O)NCCc1ccccc1 (stereo not drawn) | -6.43% |
| CCOc1ccccc1CNn1cnnc1 | 2.62% |
| CN1CCN(c2ccc(Cl)cc2NC(=O)/C=C/c2ccc(F)cc2)CC1 | -75.6% |
| Cc1nnc(N2CCC(C(=O)N3CCCCC3)CC2)c2nn(-c3ccc(Cl)cc3)c(C)c12 | -73.9% |
| CCOC(=O)c1cnc2c(OC)cccc2c1NCc1cccnc1 | -72.2% |
| COc1cccc(NC(=O)N2CCCC2C(=O)Nc2ccc3c(c2)OCO3)c1 (stereo not drawn) | 15.8% |
| CC1=Nc2cc(C(=O)N3CCCC3)ccc2Sc2c(C)ccc(C)c21 | -19.5% |
| COc1ccc(NC(=O)COC(=O)C2CC(=O)N(Cc3ccc(C)cc3)C2)cc1 (stereo not drawn) | -12.7% |
| O=[N+]([O-])c1ccc(N2CCCC2)c2ncccc12 | 8.6% |
| CC1(/[N+]([O-])=C\c2ccccc2F)CCCCC1=O (stereo not drawn) | 8.53% |
| O=C(N/N=C/c1cc(Cl)cc([N+](=O)[O-])c1O)C(O)(c1ccccc1)c1ccccc1 | -53% |
| COc1ccc(-c2nc3n(n2)C(c2ccncc2)C(C(N)=O)=C(C)N3)cc1 (stereo not drawn) | 0.391% |

| SMILES | hERG current change (%, negative = inhibition) at 10uM |
| --- | --- |
| Cc1ccc(C)c(NC(=S)N/N=C2\CCc3ccccc32)c1 | 9.03% |
| COc1ccccc1NC(=O)C1CCN(C(=O)C2CC(=O)N(c3ccc(C)cc3)C2)CC1 (stereo not drawn) | -9.15% |
| O=C(O)C(=O)O.S=C(NCCc1ccccc1)N1CCN(Cc2ccccc2)CC1 | 0.0203% |
| CCC(C)Sc1cccc(-c2nc3cc(C)ccn3c2NCc2ccccc2)c1.O=C(O)C(F)(F)F (stereo not drawn) | 4.02% |
| COCCCn1c(=NC(=O)c2ccncc2)c(C#N)cc2c(=O)n3cccc(C)c3nc21 | -68% |
| O=C(Nc1ccnn1C1CCN(Cc2ccccc2F)CC1)C1CCCC1 | -45.4% |
| CCOC(=O)N1CCN(c2nc(-c3cccc(OC)c3)cc(C(F)(F)F)n2)CC1 | 6.67% |
| Cc1ccc2c(c1)NC(=O)C(CC(=O)NCc1ccc(F)cc1)O2 (stereo not drawn) | -9.72% |
| COc1ccc(CCn2c(-c3ccc(OC)cc3)nc3c(c(=O)c4ccccc4n3C)c2=O)cc1 | 11.4% |
| CCc1ccc(OCCCC(=O)NCc2ccco2)cc1 | 1.95% |
| COc1cccc(NC(=O)NC2CCN(CC(=O)Nc3ccccc3[N+](=O)[O-])CC2)c1 | -39.4% |
| COc1ccc(C(=O)NCCCc2nc3ccccc3n2Cc2cc(C)ccc2C)cc1OC | -39.7% |
| CC(=O)NS(=O)(=O)c1ccc(NC(=O)COc2ccc(C(=O)c3ccccc3)cc2)cc1 | 15.8% |
| COc1nc(N)c(S(=O)(=O)c2ccccc2)cc1C#N | -19% |
| CCN(CC)CCn1c2c(c(SCC(=O)Nc3nc4ccccc4s3)nc1=O)CCC2 | -58.3% |
| CCN(CC)C(=O)CSc1nnc2sc3ccccc3n12 | 14.8% |
| CC1CC(C)CN(CCOc2cccc(Cl)c2Cl)C1.O=C(O)C(=O)O (stereo not drawn) | -35.9% |
| CC1CCC/C=C/C2CC(O)CC2C(O)/C=C/C(=O)O1 (stereo not drawn) | -2.12% |
| CC(C)CC(C(=O)N1CCc2ccccc2C1)N1C(=O)c2ccccc2C1=O (stereo not drawn) | -50.3% |
| CCOC(=O)C1=C(N)N2C(=O)C(C)SC2=C(C(=O)OCC)C1c1cc(OC)c(OC)c(OC)c1 (stereo not drawn) | 1.27% |
| N#Cc1ccc(Oc2ccc(/C=N/O)cn2)cc1 | -73.7% |
| O=C(NCC1CCCO1)C1CCN(C(=O)c2ccc(Cl)cc2)CC1 (stereo not drawn) | -1.73% |

| SMILES | hERG current change (%, negative = inhibition) at 10uM |
| --- | --- |
| COc1ccc(CCNC(=O)C2CC3Cn4c(nc5cc(Cl)c(Cl)cc54)C3N2C)cc1 (stereo not drawn) | -23.5% |
| COc1ccccc1C1CCN(Cc2cccc([N+](=O)[O-])c2)CC1 | -49.1% |
| O=[N+]([O-])c1ccc2c(c1)OCCOCCOCCOCCOCCOCCO2 | -64.1% |
| CCOC(=O)CNC(=O)CSc1nnc(-c2cccc(C)c2)n1-c1ccc(OC)cc1 | -62% |
| Cc1[nH]c2ccccc2c1/C=N\NC(=O)c1ccco1 | 11.1% |
| Cl.c1ccc2c(N3CCNCC3)nsc2c1 | -5.8% |
| Cc1noc(C)c1-c1nnc(-c2ccc(C(F)(F)F)cc2)o1 | 4.76% |
| O=C1NC(c2ccc(-c3ccccc3[N+](=O)[O-])o2)C(C(=O)c2ccc(Cl)cc2)C(O)(C(F)(F)F)N1 (stereo not drawn) | 2.13% |
| Cc1cc(/C=C2\C(=O)NC(=O)N(Cc3ccco3)C2=O)c(C)n1-c1ccc(C(=O)O)cc1 | 12.2% |
| CC(C)NC(=S)NNC(=O)C12CC3CC(CC(C3)C1)C2 | -8.78% |
| COC(=O)c1ccc(CSc2ccc3nnc(-c4ccccn4)n3n2)o1 | -62.8% |
| CCOC(=O)c1c(CSc2ccc(CC)cc2)oc2ccc(O)c(CN(C)C)c12.Cl | -55.3% |
| COc1cccc(OC)c1OCC(O)CN1CCN(c2ccc(F)cc2)CC1.Cl (stereo not drawn) | -74.9% |
| O=C(O)c1cc(-c2cccs2)nn1-c1cccc(Cl)c1 | 17.8% |
| CC1CC(C)CN(CCC(=O)Nc2ccc3c(c2)CCC3)C1.Cl (stereo not drawn) | -43.6% |
| O=C(/C=C/c1ccccc1)NC(=O)c1ccccc1O | 9.95% |
| COc1cccc(C(=O)N(Cc2ccccc2)Cc2cc3cc4c(cc3[nH]c2=O)OCCO4)c1 | -25.3% |
| Cc1cccc(CN2CCN(Cc3ccc(-n4cccn4)cc3)CC2CCO)n1 (stereo not drawn) | -30.2% |
| C[C@@H]1C=C(C(=O)N2CCN(Cc3ccc4c(c3)OCO4)CC2)O[C@H](OCCCCO)C1 | 4.01% |
| COc1ccccc1C(=O)NCC(=O)NNC(=O)C1COc2ccccc2O1 (stereo not drawn) | 2.49% |
| CC(C)(C)c1csc(NC(=O)c2c(F)c(F)c(F)c(F)c2F)n1 | -63.9% |
| CCCCNCc1ccc(OCc2ccc(Cl)nc2)c(OC)c1.Cl | -32.7% |

| SMILES | hERG current change (%, negative = inhibition) at 10uM |
| --- | --- |
| O=C(COC(=O)Cn1nc(-c2ccccc2)oc1=O)Nc1ccc(F)cc1 | 4.6% |
| O=C(C[n+]1cccc2ccccc21)c1ccc([N+](=O)[O-])cc1.[Br-] | -72.4% |
| Cc1ccc(OCc2cc(C(=O)NC(C)Cc3cccnc3)no2)cc1C (stereo not drawn) | -91% |
| CC(=O)c1ccc(N2Cc3ccccc3C2=NC(=O)c2cccs2)cc1 | -20.6% |
| O=C(CN1CCN(C(=O)CNC(=O)c2ccc3c(c2)OCO3)CC1)Nc1ccccc1Cl | -49.3% |
| Cc1nn(CC(=O)NCCCN2CCC(Cc3ccccc3)CC2)c(=O)c2cc(-c3ccccc3)nn12 | -77% |
| CCC(=O)N1CCN(CCN=CC2=C(O)CC(c3cccs3)CC2=O)CC1 (stereo not drawn) | -9.43% |
| COc1cccc(CN(C)C(=O)c2cc(COc3ccc4ncccc4c3)on2)c1 | -14.8% |
| COCc1c(C(=O)N2CCN(S(=O)(=O)c3ccccc3Cl)CC2)oc2ccccc12 | -13.9% |
| FC(F)(F)Oc1ccc(NC2=NCCCS2)cc1 | -24.4% |
| Cc1[nH]c2ccccc2c1SCc1nnc(SCc2ccccc2)n1C | 4.6% |
| COc1ccc(C)cc1Nc1n[n+](-c2ccccc2)c(-c2ccc(NC(C)=O)cc2)s1.[Cl-] | 12.8% |
| CC(C)(O)c1ccc2c(c1)CCC1C(C)(C(=O)O)CCCC21C (stereo not drawn) | 4.17% |
| COc1ccccc1C(=O)Nc1ccc(OC(C)C(=O)N2CCOCC2)cc1 (stereo not drawn) | 1.1% |
| O=C(CSc1ncnc2c1oc1ccccc12)Nc1cccc(C(F)(F)F)c1 | 11% |
| COCCN(C(=S)Nc1ccc(C)cc1)C(C)c1cccnc1 (stereo not drawn) | -22.9% |
| O=C(CN1CCN(C(=O)c2cccc(F)c2)CC1)Nc1ccccc1F | -70.1% |
| COc1cc(CN2CCC(n3nccc3NC(=O)CCCc3ccccc3)CC2)ccc1O | -31.1% |
| Cc1ccc(C(=O)N/C(=C/c2cccnc2)C(=O)NCc2ccco2)cc1 | -41.7% |
| CCOC(=O)C1=NN(C(=O)c2ccccc2)C(O)(c2ccc(C)cc2)C1 (stereo not drawn) | -17.2% |
| CC(=O)Oc1ccc(N2C(=O)CCC2=O)cc1 | 16% |
